Screening results deposited in PubChem by The Scripps Research Institute Molecular Screening Center.
A selection: hits, their analogues and other compounds. The true share with any hit is near 2.9%.
PLCg1 inh = PLC-gamma1 (human) inhibition, primary screen; inhibition, % at 12.2 µM; P19174; purified PLC-gamma1, fluorogenic substrate, fluorescence; actives 0.84% (n = 370,000); AID 720700; in the data active = inhibition above about 9.5%
ADAM17 inh = inhibitors of human ADAM17; P78536; recombinant ADAM17, EDANS/DABCYL FRET peptide cleavage; inhibition, % at 6.95 µM; actives 0.83% (n = 370,000);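 active = inhibition above the mean of compounds lying between control limits plus 3 SD, set per campaign, cut at about 8.5% in these data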;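 also: 0% = DMSO-only wells as the low control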
KLK7 zymogen act = activators of human kallikrein-7 zymogen; P49862; activation, % at 7 µM; purified proKLK7, EDANS-DABCYL substrate fluorescence; 100% is mature enzyme control, 0% vehicle; actives 0.9% (n = 370,000);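 active = activation above the mean of all tested compounds plus 3 SD, computed per campaign excluding outliers beyond control limits, cut at about 13% in these data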
PLC-beta3 inh = blocks human PLC-beta3 enzyme activity; Purified PLC-beta3, fluorogenic substrate, fluorescence; actives 0.18% (n = 370,000); inhibition, % at 12.2 µM; Q01970; in the data active = inhibition above about 11%;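 also: 0% = median of compound wells on plate and 100% = full blocker control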
ADAM10 inh = inhibitors of human ADAM10 | O14672 | inhibition, % at 7 µM | recombinant ADAM10, EDANS/DABCYL FRET peptide cleavage, 3 h | actives 0.62% (n = 370,000);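 active = inhibition above a per-campaign cutoff equal to the mean of compounds falling between control-based bounds plus 3 SD, cut at about 20% in these data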;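 also: 0% = DMSO wells while the 100% control is not disclosed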
ADAM10 confirm = confirmation of inhibitors of human ADAM10; shares compounds with ADAM10 inh; ADAM10 QFRET peptide cleavage, EDANS fluorescence; inhibition, % at 6.95 µM; actives 1% (n = 2,100); AID 743208;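 active = inhibition above about 20% chosen separately for each screening run, limit read from the data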;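 also: 0% = DMSO wells and 100% = marimastat wells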
ADAM17 ctr = inhibits human ADAM17 in ADAM10 exosite counter-screen; shares compounds with ADAM10 inh; ADAM17 QFRET peptide cleavage, EDANS fluorescence; inhibition, % at 6.95 µM; actives 0.5% (n = 2,100); AID 743214;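 active = mean triplicate inhibition above the solvent-only control wells' mean plus 3 SD, cut at about 12% in these data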;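 also: 0% = DMSO wells and 100% = marimastat wells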
ADAM10 ctr = ADAM10 inhibition, counter-screen for ADAM17 exosite hits; shares compounds with ADAM17 inh; recombinant ADAM10, EDANS/DABCYL FRET peptide cleavage, 3 h; AID 743256; inhibition, % at 6.95 µM; actives 47% (n = 2,900);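 active = mean inhibition over the triplicate runs exceeds the activity threshold set in the earlier primary screen, cut at about 20% in these data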;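 also: 0% = DMSO wells and 100% = marimastat wells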
ADAM17 confirm = confirmation of inhibitors of human ADAM17 | shares compounds with ADAM17 inh | recombinant ADAM17, EDANS/DABCYL QFRET peptide cleavage | inhibition, % at 6.95 µM | actives 65% (n = 2,900) | AID 743257;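 active = mean inhibition across replicates above the hit cutoff set in the primary screen, cut at about 8.5% in these data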;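 also: 0% = DMSO wells and 100% = marimastat wells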
Starred values were filed as active, the others as inactive; / = no result shown.

SMILES | PLCg1 inh | ADAM17 inh | KLK7 zymogen act | PLC-beta3 inh | ADAM10 inh | ADAM10 confirm | ADAM17 ctr | ADAM10 ctr | ADAM17 confirm
O=C(OCC#CCSc1nnc(-c2cccc3ccccc23)o1)C1CCC1 | -10.6 | -8.6 | / | -20.6 | -40.6 | / | / | / | /
C#CCN1CC(N(C)CCOC(=O)c2ccc(OC)c(OC)c2)CS1(=O)=O (stereo not given) | -0.1 | -7.2 | 0.7 | -1.9 | -6.2 | / | / | / | /
CC(O/N=C/c1ccccc1OC(F)F)C(=O)Nc1cccc(S(=O)(=O)N2CCOCC2)c1 (stereo not given) | 2.4 | 10.1* | 1.4 | -0.7 | 19.8* | 0.2 | 0.5 | 7.0 | 2.8
O=C(NCc1ccc(Cl)c(Cl)c1)c1cc(C2CCCCN2C(=O)CCc2ccccc2)on1 (stereo not given) | 3.6 | 9.2* | 0.8 | 2.3 | 25.1* | 5.2 | 0.8 | 18.5 | 10.4*
O=C(/C=C1\NC2(CCCC2)Cc2ccccc21)C(=O)N/N=C/c1ccc(O)c(O)c1 | 4.4 | 11.8* | -1.4 | 4.0 | 22.0* | 6.0 | 3.6 | 18.3 | 9.4*
CCCCc1ccc(NC(=O)CN(C)CC(=O)Nc2ccccc2Cl)cc1 | 8.0 | 16.4* | 0.1 | -40.0 | 33.9* | 2.0 | 0.9 | 20.5* | 9.6*
S=C(Nc1ccc(Nc2ccccc2)cc1)NC1CCCCCC1 | 1.9 | 10.2* | -0.2 | 7.0 | 29.8* | 16.7 | 4.4 | 27.6* | 16.7*
O=C(CCCNC(=O)c1ccc(Cl)cc1)Nc1ccccc1F | 2.8 | -4.2 | -0.4 | 0.1 | 7.3 | / | / | / | /
Cc1ccc2c(c1)C1CS(=O)(=O)N(C3CCCC3)C(=O)N1C2 (stereo not given) | -0.1 | 4.6 | -0.1 | 1.8 | 5.6 | / | / | / | /
O=S(=O)(c1ccc(CN2CCOCCOCCN(Cc3ccc(S(=O)(=O)C(F)(F)F)cc3)CCOCC2)cc1)C(F)(F)F | -1.0 | 1.0 | / | -4.8 | 5.1 | / | / | / | /
C[C@@H]1CCCCO[C@H](CN(C)S(=O)(=O)c2ccc(F)cc2)[C@@H](C)CN([C@H](C)CO)C(=O)c2cc(NC(=O)Nc3ccc(C(F)(F)F)cc3)ccc2O1 | -2.2 | 8.7* | 0.2 | -1.0 | 27.4* | 15.8 | 4.2 | 45.0* | 23.5*
COC(=O)c1ccc(CN(c2ccc(C(=O)O)c(O)c2)S(=O)(=O)c2ccc(Cl)c([N+](=O)[O-])c2)cc1 | -10.6 | 10.7* | -0.6 | -9.9 | 23.2* | 9.1 | 2.6 | 38.6* | 22.9*
C[C@H]1c2cccc(O)c2C(O)=C2C(=O)C3(O)C(O)=C(C(N)=O)C(=O)[C@@H](N(C)C)[C@@H]3[C@@H](O)[C@@H]21 (stereo not given in full) | -33.5 | -5.9 | -4.7 | -45.2 | -3.0 | / | / | / | /
CC(=O)c1c(C)[nH]c(C(=O)OCC(=O)Nc2ccc(C)cc2[N+](=O)[O-])c1C | 5.8 | -2.1 | 0.4 | 2.7 | 1.2 | / | / | / | /
COc1cc2c(cc1NC(=O)C(C)Sc1ccc(NC(C)=O)cc1)oc1ccccc12 (stereo not given) | 8.5 | 21.8* | 0.7 | 4.2 | 46.9* | 9.2 | 3.2 | 31.5* | 17.5*
CC(C)(C)OC(=O)Nc1ccccc1-n1nnnc1C(C(=O)c1ccc(F)cc1)N1CCOCC1 (stereo not given) | -4.8 | -2.7 | 0.1 | -5.0 | -7.8 | / | / | / | /
Cc1ccc(C2=CC(=O)C[C@H](c3ccc(F)cc3)C2)cc1 | 7.0 | 12.4* | -0.1 | -2.4 | 27.9* | 1.6 | 0.8 | 22.2* | 17.2*
Cc1nc(-c2cccs2)sc1C(=O)O | -31.9 | -39.2 | 1.1 | -46.5 | -117.7 | / | / | / | /
COC(=O)[C@]12C[C@H](CC(=O)NCc3ccc(OC)c(OC)c3)C(=O)N(Cc3cccc4ccccc34)C1=C[C@H](COCc1ccccc1)O[C@@H]2C | 2.5 | 4.3 | -0.3 | -0.2 | 8.4 | / | / | / | /
Cc1ccc(S(=O)(=O)N2CCC(=O)N(C(COCc3ccccc3)Cc3ccccc3)CC2)cc1 (stereo not given) | -1.7 | -2.1 | -0.4 | -0.4 | -2.8 | / | / | / | /
O=C(COc1ccccc1)N=C1SC2CS(=O)(=O)CC2N1CCc1ccccc1 (stereo not given) | 2.5 | -5.3 | -0.9 | -7.4 | 2.6 | / | / | / | /
CNc1ccc(C=C2C=Cc3ccccc32)cc1 | 11.1* | 13.1* | -1.1 | 6.5 | 41.2* | 5.6 | 1.4 | 46.4* | 18.1*
O=C(COc1ncnc2c1cnn2-c1ccccc1)Nc1ccc(S(=O)(=O)N2CCCCC2)cc1 | -1.9 | 9.8* | -0.7 | 0.2 | 20.7* | 2.0 | 1.0 | 33.2* | 17.2*
